Assay outcomes from PubChem BioAssay.
DRV1 agonist – qHTS for Agonists of Human Resolvin D1 Receptor DRV1. CHO-K1 GPR32 beta-arrestin PathHunter luminescence, 90 min; zero percent set by DMSO-only wells. activation, % at 76.9 µM. hit rate 2.5% among 48,000. AID 1346428, 2018;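 active means activation of at least 60% and not above a set upper limit, about 1 call in 100 departs from these limits; inconclusive means activation of 40% to 60%, or above that upper limit; inactive means activation under 40%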; further: 0% is about no effect
Target sequence (O75388 whole entry, looked up): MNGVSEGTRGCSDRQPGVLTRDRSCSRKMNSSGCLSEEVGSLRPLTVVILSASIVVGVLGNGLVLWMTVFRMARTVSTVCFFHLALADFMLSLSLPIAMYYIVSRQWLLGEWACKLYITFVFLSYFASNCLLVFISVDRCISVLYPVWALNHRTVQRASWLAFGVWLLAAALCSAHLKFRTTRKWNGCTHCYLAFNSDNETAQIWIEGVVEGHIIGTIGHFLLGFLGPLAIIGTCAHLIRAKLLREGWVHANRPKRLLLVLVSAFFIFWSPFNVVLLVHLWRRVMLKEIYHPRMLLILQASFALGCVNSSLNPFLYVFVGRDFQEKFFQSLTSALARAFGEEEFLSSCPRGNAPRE
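Luminescent readout of beta-Gal complementation quantifies ligand-induced beta-arrestin association with GPR32 in CHO-K1 cells; 90 min compound incubation at 37 °C, detection 1 h at room temperature.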
NTMT1 inh – Primary qHTS for Inhibitors of N-terminal methyltransferase 1 (NTMT1): MTaseGlo Assay | N-terminal Xaa-Pro-Lys N-methyltransferase 1 (Homo sapiens), Q9BV86 | NTMT1 MTase-Glo SAH luminescence, purified enzyme | Potency, µM (top dose mostly 114 µM), without a hit: at the top dose activity change, negative = inhibition, hits mostly inhibitors | hit rate 2.5% among 59,000 | AID 1645870, 2021;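 further: potency means the concentration at half of the fitted maximal effect; plate controls were DMSO vehicle for no effect and no enzyme for full effect; nearly all actives have a fitted effect of over 65% in size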
Target sequence (Q9BV86 whole entry, looked up): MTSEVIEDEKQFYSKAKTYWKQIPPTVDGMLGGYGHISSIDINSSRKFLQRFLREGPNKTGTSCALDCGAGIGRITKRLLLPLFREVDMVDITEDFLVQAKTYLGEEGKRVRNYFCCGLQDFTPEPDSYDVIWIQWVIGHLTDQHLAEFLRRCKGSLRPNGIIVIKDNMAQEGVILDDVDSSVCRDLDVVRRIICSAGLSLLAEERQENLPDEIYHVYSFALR
FH mod – Identification of activators of human fumarate hydratase by quantitative high-throughput screening; FH coupled MDH/diaphorase resazurin fluorescence, 15 min; Potency, µM (doses to about 79.9 µM), inactives show at the highest dose activity change, negative = inhibition, hits mostly inhibitors; hit rate 0.22% among 54,000; further: potency means the concentration at half of the fitted maximal effect; on the % scale 0 is the no-effect control and ±100 the full control effect; the screen sought activators but most active calls are inhibition curves; nearly all actives have a fitted effect of over 45% in size
SKOV3 invasion – Primary qHTS assay for Inhibitors of ovarian cancer metastasis using an organotypic tumor microenvironment (TME) model. SKOV3ip1-GFP adhesion/invasion on 3D omental model, fluorescence. Potency, µM (doses to about 45.8 µM), without a hit: at the highest dose activity change, negative = inhibition, hits mostly inhibitors. hit rate 0.1% among 46,000. AID 1963576, 2024;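 further: potency means the concentration at half of the fitted maximal effect; plate controls were DMSO wells for no effect and tomatine positive control wells for full effect; nearly all actives have a fitted effect of over 65% in size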
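A 3D layer of primary human omental fibroblasts, mesothelial cells, fibronectin and collagen I, grown 48 hr, received SKOV3ip1-GFP cells in serum-free medium plus compounds at 0.36-46 umol/L. After 2 hr RT and 16 hr 37 C, fixed adherent GFP cells were counted; normalized to DMSO and tomatine.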
Numbers without * were called inactive; ! = not active in a repeat; [ ] = remark or other dose. Shown are actives, neighbours in structure and some others; about 3.9% of the full set was active somewhere. Unless noted, the call rests on the fitted dose curve; in most records, active means well fitted curve in the direction sought with a large enough effect; inconclusive means small, poorly fitted or top-dose-only effect, or another doubt; inactive means no such curve, though single readings can be large; an effect the other way counts as inactive or inconclusive.

Screening CCc1ccccc1NS(=O)(=O)c1ccc2[nH]cc(C(=O)NC3CCCC3)c(=O)c2c1 returned DRV1 agonist 106*, NTMT1 inh 3%, FH mod inconclusive and SKOV3 invasion 14%.
`O=C(Nc1ncc(Cc2ccc(C(F)(F)F)cc2)s1)c1cnc(-c2ccccc2)[nH]1` gave NTMT1 inh 18%.
Screening COC(=O)C1=C(C)NC(C)=C(C(=O)OCCCN2CCC(c3ccccc3)(c3ccccc3)CC2)C1c1cccc([N+](=O)[O-])c1 (configuration not stated) returned DRV1 agonist 105*, NTMT1 inh 8%[57.5 µM], FH mod -7%[53.3 µM] and SKOV3 invasion -11%.
`COc1ccc(N2CCN(C(=O)Nc3cccc(C(F)(F)F)c3)CC2)cc1` gave DRV1 agonist 28, NTMT1 inh inconclusive, FH mod -9% and SKOV3 invasion -1%.
CC(=O)c1ccc(O[C@@H]2OC[C@@H](O)[C@H](O)[C@H]2O[C@]2(CO)O[C@H](CO)[C@@H](O)[C@@H]2O)c(O)c1 was read as NTMT1 inh -3%[29.8 µM] and FH mod -1%[53.3 µM].
For Cc1ccc(CNC(=O)c2c[nH]c3ccc(S(=O)(=O)Nc4ccc(C(C)C)cc4)cc3c2=O)cc1 the results were DRV1 agonist 7, NTMT1 inh 2%, FH mod -11% and SKOV3 invasion 14%.
Screening Cc1cc(C)c(S(=O)(=O)Nc2ccc3oc4c(c3c2)C(=O)CC(C)(C)C4)cc1C returned DRV1 agonist -6, NTMT1 inh 13%, FH mod -17% and SKOV3 invasion -20%.
Screening O=c1cc(-c2ccccc2)oc2ccccc12 returned DRV1 agonist 62*, NTMT1 inh 100µM* and FH mod -15%.
For COc1ccc(-c2nc(-c3cc(C(F)(F)F)cc(C(F)(F)F)c3)n(Cc3ccc(C(N)=O)cc3)c2-c2ccc(OC)cc2)cc1 the results were NTMT1 inh 5%[57.5 µM] and FH mod inconclusive.
Screening Cc1cc(Nc2cccc(Cl)c2)nc2ccc(NC(=O)c3cccnc3)cc12 returned DRV1 agonist 60*, NTMT1 inh inconclusive, FH mod inconclusive and SKOV3 invasion inactive.
For CCC(C(=O)OCCN1CCOC(c2ccccc2)C1C)c1ccccc1 (configuration not stated) the results were DRV1 agonist 62*, NTMT1 inh 38%[57.5 µM] and FH mod -5%[53.3 µM].
Screening CCC(c1ccc(O)cc1)C(CC)c1ccc(O)cc1 (configuration not stated) returned NTMT1 inh inconclusive, FH mod -11%[53.3 µM] and SKOV3 invasion -21%.
Screening CCNCCc1ccc(CN(CC)c2cc(OC)ccc2[C@@H]2CCc3cc(O)ccc3C2)cc1 returned NTMT1 inh 45µM*.
CC(=O)N1CCc2cc(S(=O)(=O)NC(Cc3ccccc3)C(=O)Nc3ccc(Cl)cc3)ccc21 (configuration not stated) was read as DRV1 agonist 96*, NTMT1 inh 0%, FH mod 6% and SKOV3 invasion 11%.
`CCS(=O)(=O)c1ncc(Cl)c(C(=O)NCc2ccccc2)n1` gave DRV1 agonist -13, NTMT1 inh -2%, FH mod -19% and SKOV3 invasion 10µM*.
For CC1(C)CC[C@]2(C(=O)O)CC[C@]3(C)C(=CC[C@@H]4[C@@]5(C)C[C@@H](O)[C@H](O)C(C)(C)[C@@H]5CC[C@]43C)[C@@H]2C1 the results were NTMT1 inh 18%.
For CCC(C)/C=C(C)/C=C/C1=CC2=C(Cl)C(=O)C(C)(OC(C)=O)C(=O)C2=CN1C1CCCCN(C(CCC(N)=O)C(=O)O)C1=O (configuration not stated) the results were NTMT1 inh 1%[12.6 µM] and FH mod 10%[20.6 µM].
For CNS(=O)(=O)Nc1nccc(Cc2c(C)c3ccc(Oc4ncccn4)cc3oc2=O)c1F the results were NTMT1 inh 5%.
Screening Cn1nnnc1Sc1ncnc2scc(-c3ccccc3C#N)c12 returned NTMT1 inh -5%[57.5 µM].
Screening COc1cccc(C(=O)N2CCC(c3nc4ccccc4s3)CC2)c1 returned DRV1 agonist 95*, NTMT1 inh 28%, FH mod -10% and SKOV3 invasion 2%.
`CCOc1ccc(NS(=O)(=O)c2ccc3[nH]cc(C(=O)NCc4ccco4)c(=O)c3c2)cc1` gave DRV1 agonist 67*, NTMT1 inh inconclusive, FH mod -2% and SKOV3 invasion 5%.
Screening O=C(Nc1cccc(C(F)(F)F)c1)c1cc(-c2ccc(Cl)cc2)on1 returned DRV1 agonist inconclusive, NTMT1 inh 8%, FH mod 1% and SKOV3 invasion 17%.
For CN(C)c1ccc(C(CNS(=O)(=O)c2ccc(F)cc2)N2CCOCC2)cc1 (configuration not stated) the results were DRV1 agonist -16, NTMT1 inh -1%, FH mod 4% and SKOV3 invasion -9%.
For CCn1ccc2c(OCC(=O)NCc3ccc(F)cc3)cccc2c1=O the results were DRV1 agonist 23, NTMT1 inh -1%, FH mod -8% and SKOV3 invasion 11%.
Cc1ccccc1-c1nc2scc(CCNS(=O)(=O)c3ccccc3)n2n1 was read as DRV1 agonist 75*, NTMT1 inh -2%, FH mod -25% and SKOV3 invasion -2%.
`CN(C)c1ccc(CNC(=O)C(Cc2ccccc2)NS(=O)(=O)c2ccc3c(c2)oc(=O)n3C)cc1` (configuration not stated) gave DRV1 agonist 94*, NTMT1 inh inconclusive, FH mod 15% and SKOV3 invasion 4%.
O=C(CCNS(=O)(=O)c1ccc2c(c1)CCN2C(=O)C1CC1)Nc1ccc(F)cc1F was read as DRV1 agonist 85*, NTMT1 inh 1%, FH mod 7% and SKOV3 invasion -28%.
`COc1ccc(Cn2c(C(=O)O)c(CNCCc3cc(OC)ccc3OC)c3ccc(C)cc32)cc1` gave DRV1 agonist 106*, NTMT1 inh -1%, FH mod -37% and SKOV3 invasion 6%.
COCCOc1ccc(N2CCN(CCn3ncc4c3nc(N)n3nc(-c5ccco5)nc43)CC2)cc1 was read as NTMT1 inh 1%[57.5 µM] and FH mod -3%.
For CCN(CC)CCOc1ccc(Cc2ccccc2)cc1 the results were DRV1 agonist 7, NTMT1 inh 32µM*!, FH mod 6%[53.3 µM] and SKOV3 invasion -6%.
For Cn1cncc1[C@@](N)(c1ccc(Cl)cc1)c1ccc2c(c1)c(-c1cccc(Cl)c1)cc(=O)n2C the results were NTMT1 inh 22µM*!, FH mod -2%[53.3 µM] and SKOV3 invasion -2%.
O=S(=O)(c1ccccc1)c1nnn2c1nc(NCc1ccccc1)c1sccc12 was read as DRV1 agonist -8, NTMT1 inh 7%, FH mod 0% and SKOV3 invasion 12%.
O=C(Nc1ncc(SCCN2CCCC2)s1)C1(c2ccc(S(=O)(=O)C3CC3)cc2)CC1C1CCCCC1 (configuration not stated) was read as NTMT1 inh 3%[57.5 µM] and FH mod -9%.
